In PubChem BioAssay AID485297 (National Center for Advancing Translational Sciences (NCATS), 2010) one finds Potency and activation, negative = inhibition data, which are given here for 113 compounds.

Screen size: about 320,000 compounds; about 9,100 (2.8%) were called active. A call without a number means that no potency is given here. About 3% were inconclusive and are not listed. The sample holds actives, similar compounds and a random draw of the others, so the mix is not that of the screen. A number with no mark means an inactive call. Calls follow the shape of the dose curve; as a rule, active = well fitted activation curve with a large enough effect; inconclusive = small, poorly fitted or top-dose-only effect; inactive = no such curve, though single readings can be large or run the other way.
Potency is read from the fitted curve at half-maximal effect.

A short description of the experiment: qHTS Assay for Rab9 Promoter Activators. Also: nearly all actives have a fitted effect of over 60% in size. The note with it: Huh7 Rab9 promoter-luciferase reporter, luminescence, 24 h; series mostly up to 9.22 µM. Summed up: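 Luciferase signal after 10 min detection reagent at ambient indicates Rab9 promoter upregulation; stably transfected Huh7 cells were treated 24 h with compound in DMSO at 37 °C, 5% CO2.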
Regarding `O=C(c1cc(COc2cccc(C(F)(F)F)c2)on1)N1CCSCC1`, the Potency entry was “inactive”.

Consider `CCCc1ccc(C(=O)COC(=O)CN2C(=O)NC3(CCCCC3C)C2=O)cc1` (stereo not drawn), for which the Potency entry is “inactive”.

Turning to `Cc1ccc(OCC(=O)Nc2ccc(-c3nnc(-c4ccco4)o3)cc2)cc1`, the Potency was 2820 nM (active).

As for `O=C(OCC(=O)N1CCCC1)c1ccc(Cl)nc1`, the Potency entry is “inactive”.

Turning to `COc1ccc(C(=O)NCc2nnc(SCC(=O)Nc3cccc(OC)c3)o2)cc1`, the Potency result is “inactive”.

Consider `CCn1c(SCC(=O)NCC2CCCO2)nc2ccccc21` (stereo not drawn), for which the Potency result is “inactive”.

In the case of `O=C(Nc1ccc(Br)cn1)c1ccc([N+](=O)[O-])o1`, the Potency result is “inactive”.

`Cc1ccc(C(=O)/C=C/Nc2ccc(S(=O)(=O)Nc3onc(C)c3C)cc2)cc1`: the Potency result was “inactive”.

For the compound `O=C(CNC(=O)c1ccc2ccccc2c1)Nc1ncccc1O`, the Potency result was “inactive”.

Turning to `O=C(NNc1ccccn1)c1ccc(Cl)nc1`, the Potency entry was “inactive”.

In the case of `Cc1ccc(NC(=O)Cc2nc(COC(=O)C(C)NS(=O)(=O)c3ccc(C)cc3)cs2)cc1` (stereo not drawn), the Potency entry is “inactive”.

Consider `O=C(CN1CCN(c2ccccc2F)CC1)c1ccc2c(c1)OCO2`, for which the Potency entry was “inactive”.

As for `COC(=O)c1ccc(/C=N/NC(=O)C(=O)N2CCCCCC2)cc1`, the Potency result was “inactive”.

Take `CCNc1nc(-c2cc3ccccc3o2)cs1`: the Potency was 1260 nM (active).

Regarding `O=C1c2ccccc2C(=O)N1Cc1cc(-c2ccccc2Cl)no1`, the Potency entry is “inactive”.

With `O=C(Nc1ccc(NC(=O)c2ccccc2F)cc1)c1ccccc1F`, the Potency entry was “inactive”.

As for `Cc1cc(=O)oc2cc(NC(=O)C(C)Oc3ccccc3)ccc12` (stereo not drawn), the Potency entry was “inactive”.

On to `O=C(N/N=C/c1ccccn1)c1cccnc1`, for which the Potency entry is “inactive”.

Take `COC(=O)C1CCN(CC(N)=O)CC1`: the Potency result was “inactive”.

Consider `O=[N+]([O-])c1cccc(C2=NCCS2)c1`, for which the Potency entry is “inactive”.

As to `O=C(OCc1ccccc1F)c1ccc2c(c1)OCCO2`, the Potency was 3160 nM (active).

Regarding `CC1CCCN(C(=O)CN2C(=O)c3ccccc3S2(=O)=O)C1` (stereo not drawn), the Potency is 2820 nM (active).

As to `Cc1ccc(-c2nnc(-n3nnc4ccccc43)c3ccccc23)cc1`, the Potency result is “inactive”.

With `O=c1oc2ccc(C#CC3(O)CCCCC3)cc2cc1-n1cc(-c2ccsc2)nn1`, the Potency entry was “inactive”.

With `Cc1[nH]n(-c2cccc(Cl)c2)c(=O)c1-c1ccc(Cl)cc1`, the Potency entry was “inactive”.

As to `Fc1ccc(COc2ccc(-c3nnco3)cc2)cc1`, the Potency is 3980 nM (active).

With `O=C(CN1CCc2cc3c(cc2C1)OCCCO3)Nc1ccccc1`, the Potency entry is “inactive”.

For the compound `COc1cccc(/C=C/C(=O)OCC(=O)N2CCN(c3ccccc3)CC2)c1`, the Potency result is “inactive”.

As to `CCc1ccc(NC2Nc3cc(C)nn3S2)cc1` (stereo not drawn), the Potency is 3550 nM (active).

Take `Cc1ccccc1Nc1nc(N)nc(CN2CCN(c3ccccn3)CC2)n1`: the Potency entry was “inactive”.

In the case of `CCN(CC)CCn1c2c(c(SCC(=O)Nc3nc4ccccc4s3)nc1=O)CCCC2`, the Potency entry is “inactive”.

`O=C(CNC(=O)OCc1ccccc1)NC1CCCCNC1=O` (stereo not drawn): the Potency entry was “inactive”.

As for `O=C(NNC(=O)C1CCC1)c1ccccc1`, the Potency result was “inactive”.

Take `CCOc1cc(CNCc2ccccn2)ccc1OCC(=O)NC(C)(C)C`: the Potency entry is “inactive”.

For the compound `O=C(c1ccc2nc(N3CCOCC3)sc2c1)N1CCN(c2ccc(Cl)cc2)CC1`, the Potency entry was “inactive”.

For `CCCCn1nc(C(=O)Nc2cccc(C(=O)NC3CC3)c2)c2ccccc2c1=O`, the Potency entry is “inactive”.

As for `CN1CCC(N(C)S(=O)(=O)c2ccc(NC(=O)c3cccc(C#N)c3)cc2)CC1`, the Potency entry was “inactive”.

Regarding `Cc1ccc(S(=O)(=O)Nc2nc3ccccc3s2)cc1[N+](=O)[O-]`, the Potency entry is “inactive”.

Consider `COc1ccc(S(=O)(=O)N2CCOCC2)cc1NC(=O)CSc1cc(C)ccc1C`, for which the Potency result is “inactive”.

For the compound `O=C(CCN1C(=O)c2ccncc2C1=O)Nc1ccc2c(c1)OCCO2`, the Potency result is “inactive”.

Turning to `Cc1cccc(NC(=O)CN2CCN(CC(=O)NCC3(N4CCCCC4)CCCCC3)CC2)c1C`, the Potency result is “inactive”.

For the compound `Cc1ccc(C(=O)CNc2ccc(F)cc2)cc1`, the Potency result is “inactive”.

With `O=C(NC1CCCC1)c1ccc(Br)s1`, the Potency entry is “inactive”.

As to `Cc1ccc(S(=O)(=O)N(NC2=NS(=O)(=O)c3ccccc32)C(=O)c2ccccc2)cc1`, the Potency result is “inactive”.

With `Cc1cc(/C=N/NC(=O)c2cccnc2)c(C)n1CC(C)C`, the Potency was 2820 nM (active).

As to `CC(=O)c1ccc(N2CCN(C(=O)CCc3ccccc3)CC2)cc1`, the Potency entry is “inactive”.

`Cc1ccc(SCCC(=O)NCc2ccccn2)cc1`: the Potency result was “inactive”.

For `CC(C)(C)c1nnc(N/N=C/c2ccc(O)cc2)n(N)c1=O`, the Potency result was “inactive”.

Regarding `COc1ccc(C(=O)NC2=NCCS2)c(OC)c1`, the Potency is 1410 nM (active).

For the compound `COc1cccc(-n2c(SCC(=O)NC3CCS(=O)(=O)C3)nc3ccccc3c2=O)c1` (stereo not drawn), the Potency entry was “inactive”.

Take `O=C(N/N=C/c1ccc([N+](=O)[O-])cc1)C(=O)N1CCCC1`: the Potency entry was “inactive”.

On to `O=C(Nc1ccc(Cl)cc1)c1ccsn1`, for which the Potency was 1780 nM (active).

On to `Cc1cc(NC(=O)COc2ccc([N+](=O)[O-])cc2)no1`, for which the Potency result is “inactive”.

Take `O=C(COC(=O)Cc1ccccc1F)NCCc1ccccc1`: the Potency entry is “inactive”.

`c1ccc(CSc2nnc(-c3ccco3)n2Cc2ccccc2)cc1`: the Potency is 3550 nM (active).

Consider `CC(=O)c1ccc(N2Cc3ccccc3C2)cc1`, for which the Potency was 1780 nM (active).

Turning to `C=CCn1c(Oc2ccc(C(=O)OC)cc2)nc2c1c(=O)n(C)c(=O)n2C`, the Potency entry was “inactive”.

Consider `COc1ccc(NC(=O)COC(=O)c2n[nH]c3ccccc23)c(OC)c1`, for which the Potency result was “inactive”.

For `O=C(NCCc1c[nH]c2ccccc12)c1cccc(Br)c1`, the activation, negative = inhibition was -1.43% [at 1.84 µM].

`O=C(CSc1nc2ccccc2c(=O)n1CCCO)NC1CC1`: the Potency result is “inactive”.

With `Nc1nc(SCC(=O)Nc2ccc(Cl)c([N+](=O)[O-])c2)n[nH]1`, the Potency entry is “inactive”.

For the compound `Cc1ccc(OCCC(=O)Nc2ccc(S(=O)(=O)Nc3nccs3)cc2)cc1`, the Potency entry was “inactive”.

With `CN(c1ccccc1)S(=O)(=O)c1cccc(NC(=O)Cc2ccc(Cl)cc2)c1`, the Potency result was “inactive”.

Take `COC(=O)c1ccc(/C=N/N2C(C)CCCC2C)cc1` (stereo not drawn): the Potency is 2240 nM (active).

On to `COc1ccc(NC(=O)c2ccc(C#CC(C)(C)O)cc2)cc1`, for which the Potency entry is “inactive”.

`O=C1C(C=NCC2CCCO2)=C(O)c2ccccc21` (stereo not drawn): the Potency was 2820 nM (active).

`Cc1ccc(S(=O)(=O)N2CCCCC2)cc1NC(=O)[C@@H]1CCCN1C(=O)c1cccs1`: the Potency result is “inactive”.

With `N#Cc1c(NC(=O)C2CC(Cl)=CCC2C(=O)O)sc2c1CCCCC2` (stereo not drawn), the Potency result was “inactive”.

With `CC1CCCC(C)N1C(=O)COC(=O)COc1ccccc1C#N` (stereo not drawn), the Potency result was “inactive”.

As to `COc1ccccc1N1CCN(C(=O)C2Cc3ccccc3CN2C(=O)c2ccco2)CC1` (stereo not drawn), the Potency entry is “inactive”.

For `COc1ccccc1C(CNC(=O)c1ccc(C)c(S(=O)(=O)N2CCCCC2)c1)N(C)C` (stereo not drawn), the Potency result was “inactive”.

For the compound `Cc1csc(NC(=O)CSc2nc(=O)n(CCCN(C)C)c3c2CCC3)n1`, the Potency entry was “inactive”.

In the case of `CC(C)CNC(=O)C(=O)NCc1ccccc1`, the Potency result was “inactive”.

Regarding `S=c1[nH]nc(-c2cccnc2)n1/N=C/C(Cl)=C\c1ccccc1`, the Potency is 3160 nM (active).

Turning to `O=C(COC(=O)c1ccc2ncsc2c1)Nc1ccc(Cl)cc1`, the Potency result was “inactive”.

Regarding `COCC(C)NC(=O)c1ccc(-n2nc(C(F)(F)F)cc2-c2cccs2)cc1` (stereo not drawn), the Potency entry is “inactive”.

Consider `COc1cccc(/C=C/C(=O)Nc2ccc3c(c2)OCCO3)c1`, for which the Potency is 1260 nM (active).

For the compound `Cc1ccccc1Nc1nc(N)nc(CSc2ccccc2)n1`, the Potency is 1410 nM (active).

`COc1ccccc1OCC(=O)O/N=C(\N)c1ccccn1`: the Potency is 3160 nM (active).

For `O=C(COc1ccc2oc3c(c2c1)CCCC3)Nc1ccccn1`, the Potency was 1580 nM (active).

With `Nc1ccc(-c2nnc(-c3ccccc3)o2)cc1`, the Potency was 3980 nM (active).

On to `Cc1cccnc1CC(C)NC(=O)c1cc(COc2cncc(Cl)c2)on1` (stereo not drawn), for which the Potency entry was “inactive”.

Turning to `O=S(=O)(NCCCN1CCOCC1)c1ccc(F)c(Cl)c1`, the Potency result is “inactive”.

Take `COc1ccc(/C=N/S(=O)(=O)c2ccccc2)cc1OC`: the Potency entry is “inactive”.

For `CC(C)(CNC(=O)CNC(=O)C1CCCCC1)N1CCOCC1`, the Potency entry is “inactive”.

For `O=C(CCNS(=O)(=O)c1ccccc1)NCCSc1ccc(Br)cc1`, the Potency entry is “inactive”.

As to `COc1cc(C(=O)OCC(=O)NC23CC4CC(CC(C4)C2)C3)cc(OC)c1OC`, the Potency result was “inactive”.

Regarding `Cc1ccc(NC(=O)Nc2ccc3oc(C)nc3c2)cc1`, the Potency was 1580 nM (active).

Turning to `Cc1ccc(S(=O)(=O)NCC(=O)Nc2ccc3c(c2)OCCO3)cc1`, the Potency entry was “inactive”.

For the compound `CC(=O)Nc1cccc(C(=O)OCC(=O)c2ccc3c(c2)OCO3)c1`, the Potency was 89.1 nM (active).

As for `O=C(O)CCCCc1nc2ccccc2s1`, the Potency result was “inactive”.

Consider `COc1ccc(NC(=O)CCC(=O)Nc2nnc(C3CCCCC3)s2)cc1`, for which the Potency result is “inactive”.

Consider `Cc1ccnc(Nc2nc3ccccc3s2)n1`, for which the Potency was 1410 nM (active).

Consider `Cc1nc(-c2ccc(Cl)cc2)sc1C(=O)CBr`, for which the Potency result was “inactive”.

Take `c1ccc(-n2ncc3c2ncn2c(C4CCCCC4)nnc32)cc1`: the Potency is 3980 nM (active).

For the compound `CCCC(=O)N1CCN(c2nnc(-c3ccc(C)cc3)c3ccccc23)CC1`, the Potency result is “inactive”.

Turning to `CN(C)CCn1c(=S)[nH]c2ccc(Cl)cc2c1=O`, the Potency entry was “inactive”.

On to `O=c1oc2ccccc2cc1-c1csc(Nc2ccc(O)cc2)n1`, for which the Potency entry was “inactive”.

In the case of `CCN(CC(=O)Nc1ccc(OC)cc1)C(=O)c1ccc(=O)n(Cc2ccccc2)n1`, the Potency entry was “inactive”.

For `CCC(C)NC(=O)c1ccc(NC(=O)CC2SC(N3CCCCC3)=NC2=O)cc1` (stereo not drawn), the Potency result was “inactive”.

With `Cn1c(=O)n(Cc2ccco2)c(=N)c2c3c(sc21)CCCC3`, the Potency result was “inactive”.

Turning to `CC(NS(=O)(=O)c1ccc(Cl)cc1)C(=O)Nc1ccc2c(c1)OCCO2` (stereo not drawn), the Potency entry is “inactive”.

Turning to `O=C(CN1CCC(O)(c2cccc(C(F)(F)F)c2)CC1)NCCc1ccccc1`, the Potency result is “inactive”.

As to `COCC1CCCN(Cc2nc(-c3ccc4c(c3)OCO4)no2)C1` (stereo not drawn), the Potency was 3160 nM (active).

As for `COc1ccc(C2=NOC(COC(=O)c3ccc4ccccc4n3)C2)cc1` (stereo not drawn), the Potency result was “inactive”.

Regarding `Nc1c(C(=O)NCc2ccccc2)sc2nc3c(cc12)C(=O)CCC3`, the Potency entry is “inactive”.

Turning to `Cc1ccc(NC(=O)CCC(=O)N2CCC(c3ccccc3)=N2)cc1S(=O)(=O)N1CCCCC1`, the Potency entry is “inactive”.

With `O=C(NCCc1ccc(F)cc1)c1ccc(S(=O)(=O)N2CCCCC2)cc1`, the Potency result was “inactive”.

`O=C(c1cc(-c2cccc(O)c2)on1)N1CCc2ccccc2C1`: the Potency entry was “inactive”.

Consider `CC(NC(=O)COC(=O)c1ccc2c(c1)OCO2)c1ccccc1` (stereo not drawn), for which the Potency entry was “inactive”.

Take `CCC(CC)c1nnc(NC(=O)C2=COCCO2)s1`: the Potency result is “inactive”.

As for `O=C(Nc1cc(Cl)ccc1N1CCOCC1)c1ccc(N2CCCC2=O)cc1`, the Potency entry is “inactive”.

As to `Cc1ccc(S(=O)(=O)c2nc(NCCCn3ccnc3)sc2Cl)cc1`, the Potency entry was “inactive”.
